The supplement of paper PMC10515830
Counter-ions that a name gives are not always drawn.

Legend:
Conditions in all cases: 10 µM; exposure time 6 h
[1] = test system: Danio rerio larvae (5 dpf); experiment: difference in excitability vs DMSO (percentage points); higher = more excitable than DMSO
How it was run: (§1)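 Wild-type zebrafish larvae at 5 dpf were kept in 96-well plates and exposed for 6 h to 100 µL egg water holding library compound at a final concentration of 10 µM. From 3 h into exposure, the plates were held at 28.5 ℃ and photographed every 6 s through a 3-h programme of moving lines and 100 ms, 400Hz tones. Each behaviour was scored by Z-LaP Tracker, a DeepLabCut model, and averaged over 48 larvae per compound. Every value gives the compound mean minus the vehicle control mean, in percentage points.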

[2] = test system: Danio rerio larvae (5 dpf); experiment: difference in startle response vs DMSO (percentage points); higher = stronger startle than DMSO
How it was run: as §1

[3] = test system: Danio rerio larvae (5 dpf); experiment: difference in activity during first hour vs DMSO (percentage points); higher = more activity than DMSO
How it was run: as §1

[4] = test system: Danio rerio larvae (5 dpf); experiment: difference in habituation to acoustic stimuli vs DMSO (percentage points); higher = more habituation than DMSO
How it was run: as §1

[5] = test system: Danio rerio larvae (5 dpf); experiment: difference in combined optomotor response to red, green and blue moving lines vs DMSO (percentage points); higher = stronger optomotor response than DMSO
How it was run: as §1

SMILES	difference in excitability [1]	difference in startle response [2]	difference in activity during first hour [3]	difference in habituation to acoustic stimuli [4]	difference [5]
O=C1CN(/N=C/c2ccc([N+](=O)[O-])o2)C(=O)N1 [Nitrofurantoin]	9.88	-2.07	8.16	4.03	8.98
COC(=O)C1=C(C)NC(C)=C(C(=O)OC(C)C)C1c1cccc2nonc12 (stereo not given) [Isradipine]	11.7	-10.9	-0.814	-7.82	-17.2
OC(CCN1CCCCC1)(c1ccccc1)C1CC2C=CC1C2 (stereo not given) [Biperiden (hydrochloride)]	9.71	-7.39	-0.127	-10.7	-2.85
CN(C)[C@@H]1C(O)=C(C(N)=O)C(=O)[C@@]2(O)C(O)=C3C(=O)c4c(O)cccc4[C@@](C)(O)[C@H]3[C@H](O)[C@@H]12 [Oxytetracycline]	-1.74	-1.21	20.6	5.81	-0.914
COc1ccc(S(=O)(=O)Nc2ccccc2CN(C)C/C=C/c2ccc(Cl)cc2)cc1 [KN-92 (hydrochloride)]	7.68	-0.787	-17.8	-4.48	-1.81
CC1(C)O[C@@H]2C[C@H]3[C@@H]4CCC5=CC(=O)C=C[C@]5(C)[C@H]4[C@@H](O)C[C@]3(C)[C@]2(C(=O)CO)O1 [Desonide]	-1.81	-1.62	0.404	6.53	1.67
CN1CCN2c3ncccc3Cc3ccccc3C2C1 (stereo not given) [Mirtazapine]	-3.43	3.21	17.5	-1.46	-7.5
CNC1(C)C2CCC(C2)C1(C)C (stereo not given) [Mecamylamine (hydrochloride)]	3.59	-1.88	-1.28	-4.36	11.1
Nc1ccn([C@@H]2CS[C@H](CO)O2)c(=O)n1 [Lamivudine]	0.811	2.66	9.03	2.12	2.14
CN(Cc1ccc(C(C)(C)C)cc1)Cc1cccc2ccccc12 [Butenafine (hydrochloride)]	2.06	2.01	-10.7	0.859	-2.95
COc1ccc2cc(CCC(C)=O)ccc2c1 [Nabumetone]	0.732	-0.884	1.19	-1.53	0.192
C=C1/C(=C\C=C2/CCC[C@]3(C)[C@@H]([C@H](C)/C=C/[C@@H](O)C4CC4)CC[C@@H]23)C[C@@H](O)C[C@@H]1O [Calcipotriol (hydrate)]	15.4	-5.26	0.435	-0.975	5.42
CCCc1cc(=O)[nH]c(=S)[nH]1 [Propylthiouracil]	7.08	1.86	3.37	-0.81	1.84
CC1=C(/C=C/C(C)=C/C=C/C(C)=C/C(=O)O)C(C)(C)CCC1 [all-trans Retinoic Acid]	7.11	-8.47	-4.15	-13.5	6.48
Nc1nc(-n2cc(C(=O)O)c(=O)c3cc(F)c(N4CC(O)C4)c(Cl)c32)c(F)cc1F [Delafloxacin]	14.4	12.8	-8.49	7.81	9.67
CCCCC[C@H](O)CC[C@@H]1[C@H]2Cc3cccc(OCC(=O)O)c3C[C@H]2C[C@H]1O [Treprostinil]	-4.04	-1.85	4.94	-2.5	-6.11
O=C1CC2(CCCC2)CC(=O)N1CCCCN1CCN(c2ncccn2)CC1 [Buspirone (hydrochloride)]	24.5	1.48	-8.4	4.59	0.171
CC(=O)OCC(CCn1cnc2cnc(N)nc21)COC(C)=O [Famciclovir]	0.306	6.99	-7.41	0.929	4.52
O=C(O)COCCN1CCN(C(c2ccccc2)c2ccc(Cl)cc2)CC1 (stereo not given) [Cetirizine (hydrochloride)]	-1.62	2.46	4.04	-2.99	6.72
O=C(CCCN1CC=C(n2c(=O)[nH]c3ccccc32)CC1)c1ccc(F)cc1 [Droperidol]	29	-1.85	12.3	-7.94	-0.322
C=C1CC[C@H](O)C/C1=C/C=C1\CCC[C@]2(C)[C@@H]([C@H](C)/C=C/[C@H](C)C(C)C)CC[C@@H]12 [Vitamin D2]	3.72	-5.12	3.16	2.67	8.48
CO/N=C(\C(=O)N[C@@H]1C(=O)N2C(C(=O)[O-])=C(C[N+]3(C)CCCC3)CS[C@H]12)c1csc(N)n1 [Cefepime (hydrochloride hydrate)]	1.19	-0.767	1.35	1.3	-1.46

SMILES	difference in excitability [1]	difference in startle response [2]	difference in activity during first hour [3]	difference in habituation to acoustic stimuli [4]	difference [5]
O=C1Nc2ccc(Cl)cc2[C@@](C#CC2CC2)(C(F)(F)F)O1 [Efavirenz]	10.7	-10.7	-17.8	-12.8	-17.4
NCCC(O)(P(=O)(O)O)P(=O)(O)O [Pamidronate (sodium salt)]	9.47	4.04	-2.6	-0.604	2.29
Clc1ccccc1C(c1ccccc1)(c1ccccc1)n1ccnc1 [Clotrimazole]	-0.151	4.37	-19.1	-10.2	-12.6
COCC(=O)Nc1c(I)c(C(=O)NCC(O)CO)c(I)c(C(=O)N(C)CC(O)CO)c1I (stereo not given) [Iopromide]	3	-1.37	11.3	1.33	5.16
O=c1ccc2ccc(OCCCCN3CCN(c4cccc5sccc45)CC3)cc2[nH]1 [Brexpiprazole]	13.2	-1.39	25.4	-17.4	-9.77
C[C@@H]1C[C@H]2[C@@H]3CCC4=CC(=O)C=C[C@]4(C)[C@@]3(Cl)[C@@H](O)C[C@]2(C)[C@@]1(OC(=O)c1ccco1)C(=O)CCl [Mometasone Furoate]	11.9	0.167	1.33	0.89	3.46
CC(=O)CC(c1ccccc1)c1c(O)c2ccccc2oc1=O (racemic) [(±)-Warfarin]	7.35	-1.45	-0.141	-3.9	-1.34
COc1ccc(C[C@@H](C)NC[C@H](O)c2ccc(O)c(NC=O)c2)cc1 [Arformoterol (tartrate)]	10.3	-8.57	39	-7.89	-2.14
COc1ccnc(C[S+]([O-])c2nc3cc(OC(F)F)ccc3[nH]2)c1OC (stereo not given) [Pantoprazole]	1.4	2.07	3.07	-4.45	5.14
CC(=O)N(O)CCCCCNC(=O)CCC(=O)N(O)CCCCCNC(=O)CCC(=O)N(O)CCCCCN [Deferoxamine (mesylate)]	4.87	-4.66	10.3	-2.2	2.91
Cn1c(=O)c2[nH]cnc2n(C)c1=O [Oxtriphylline]	-4.32	6.97	-0.101	1.02	-3.12
CON(C)Cc1ccc(O)c2c1C[C@H]1C[C@H]3[C@H](N(C)C)C(=O)C(C(N)=O)=C(O)[C@@]3(O)C(=O)C1=C2O	-1.28	-2.07	7.53	4.95	0.0321
CO[C@H]1/C=C/O[C@@]2(C)Oc3c(C)c(O)c4c(O)c(c(/C=N/N5CCN(C)CC5)c(O)c4c3C2=O)NC(=O)/C(C)=C\C=C\[C@H](C)[C@H](O)[C@@H](C)[C@@H](O)[C@@H](C)[C@H](OC(C)=O)[C@@H]1C [Rifampicin]	2.43	2.9	8.79	-1.68	-3.29
CS(=O)(=O)CCNCc1ccc(-c2ccc3ncnc(Nc4ccc(OCc5cccc(F)c5)c(Cl)c4)c3c2)o1 [Lapatinib]	-0.459	0.335	-8.64	-0.929	1.37
CC(C)[C@H](N)C(=O)OCCOCn1cnc2c(=O)[nH]c(N)nc21 [L-Valacyclovir (hydrochloride)]	6.67	6.55	5.61	-8.71	-5.74
CCOC(=O)C1=C[C@@H](OC(CC)CC)[C@H](NC(C)=O)[C@@H](N)C1 [Oseltamivir (phosphate)]	1.51	3.38	8.28	-5.42	3.62
CN(C)CCCN1c2ccccc2CCc2ccc(Cl)cc21 [Clomipramine (hydrochloride)]	0.766	1.97	-14.9	-3.04	-3.76
Cc1c(OCC(F)(F)F)ccnc1C[S@@+]([O-])c1nc2ccccc2[nH]1 [(R)-Lansoprazole]	7.16	4.39	7.03	-1.38	1.12
OC[C@H]1O[C@@H](n2cnc3c2N=CNC[C@H]3O)C[C@@H]1O [Pentostatin]	4.36	-6.74	2.27	0.584	3.35
C[C@@H](O)[C@H]1C(=O)N2C(C(=O)O)=C(S[C@@H]3CN[C@H](CNS(N)(=O)=O)C3)[C@H](C)[C@H]12 [Doripenem (hydrate)]	0.847	-3.28	18.4	-1.56	-1.12
Nc1nc(CC(=O)Nc2ccc(CCNC[C@H](O)c3ccccc3)cc2)cs1 [Mirabegron]	15.7	-0.811	3.64	-4.56	3.08
CCCSc1nc(N[C@@H]2C[C@H]2c2ccc(F)c(F)c2)c2nnn([C@@H]3C[C@H](OCCO)[C@@H](O)[C@H]3O)c2n1 [Ticagrelor]	4.33	1.19	2.64	1.79	9.27
